PubChem BioAssay (NCI)
Several values for one entry are separate records, joined by “and”; a condition that tells them apart may be missing. Identical values can stand only once. About 83,000 compounds went through this panel and 20% of them were active in at least one assay; those are over-represented in the sample as a whole.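 48-hour exposure, single concentration, 96-well plates; percent growth endpoint where 0 means no net growth. Active: below 10.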 Activity calls are given as the source filed them.

Tests used:
Test in all cases: NCI-60 one-dose screen, 48 h (100 = growth as untreated, 0 = no growth, -100 = all killed)
Settings in all cases: 10 µM unless noted
HCT-15 colon = system: HCT-15 colon
HT29 colon = system: HT29 colon
SNB-75 CNS = system: SNB-75 CNS
SNB-19 CNS = system: SNB-19 CNS
U251 CNS = system: U251 CNS
PC-3 prostate = system: PC-3 prostate
SK-MEL-5 melanoma = system: SK-MEL-5 melanoma
UACC-62 melanoma = system: UACC-62 melanoma
LOX IMVI melanoma = system: LOX IMVI melanoma
SK-MEL-28 melanoma = system: SK-MEL-28 melanoma
SK-MEL-2 melanoma = system: SK-MEL-2 melanoma
EKVX NSCLC = system: EKVX NSCLC
TK-10 renal = system: TK-10 renal
ACHN renal = system: ACHN renal
CAKI-1 renal = system: CAKI-1 renal
A498 renal = system: A498 renal
CCRF-CEM leukemia = system: CCRF-CEM leukemia
MOLT-4 leukemia = system: MOLT-4 leukemia
UO-31 renal = system: UO-31 renal
SN12C renal = system: SN12C renal

Measured: growth

Oc1c(CN2CCCCC2)ccc2cccnc12
inactive: HCT-15 colon 33.6% and 30.3% | HT29 colon 66.6% and 28.6% | SNB-75 CNS 82.5% and 85.6% | SNB-19 CNS 65.9% and 74.1% | U251 CNS 41.8% and 38.7% | PC-3 prostate 52.1% and 39% | UACC-62 melanoma 46% and 45.6% | LOX IMVI melanoma 27.3% and 44.1% | SK-MEL-28 melanoma 85.2% and 85.7% | SK-MEL-2 melanoma 96.9% and 82.4% | EKVX NSCLC 71.3% | TK-10 renal 40.8% and 48.7% | A498 renal 61.4% and 62.9% | CCRF-CEM leukemia 16.6% | MOLT-4 leukemia 38.2% and 36%
45% (inactive) and -25.6% (active): SK-MEL-5 melanoma
active: ACHN renal 7.15% and 9.28% | CAKI-1 renal 2.08%

Nc1nc(SC/C=C/CCl)c2[nH]cnc2n1
inactive: HCT-15 colon 104% and 94.2% | HT29 colon 108% and 95.5% | SNB-75 CNS 108% and 101% | SNB-19 CNS 107% and 102% | U251 CNS 99.1% and 98.1% | PC-3 prostate 99.6% and 93.6% | SK-MEL-5 melanoma 103% and 114% | UACC-62 melanoma 104% and 105% | LOX IMVI melanoma 103% | SK-MEL-28 melanoma 115% and 112% | SK-MEL-2 melanoma 120% and 95% | EKVX NSCLC 95% and 98.7% | UO-31 renal 87% and 94.3% | TK-10 renal 109% and 95% | ACHN renal 110% and 101% | A498 renal 83.6% and 91.6% | CCRF-CEM leukemia 96.6% | MOLT-4 leukemia 97.1% and 76.3%

N#C/C(=C1C=C/C(=N/O)C(Br)=C/1)c1ccccc1
inactive: HCT-15 colon 23.1% | SNB-75 CNS 23% | SNB-19 CNS 94.9% | U251 CNS 26.5% | SK-MEL-5 melanoma 53.6% | UACC-62 melanoma 33.1% | SK-MEL-28 melanoma 61.3% | SN12C renal 32.7% | UO-31 renal 36.7% | TK-10 renal 45% | ACHN renal 24.5% | CAKI-1 renal 15.1% | A498 renal 63.7% | MOLT-4 leukemia 18.5%
active: HT29 colon 8.98% | PC-3 prostate 4.02% | LOX IMVI melanoma 1.02% | SK-MEL-2 melanoma -22.3% | CCRF-CEM leukemia 4.04%

Nc1n[nH]c(=S)n1-c1ccc(Cl)cc1
inactive: HCT-15 colon 99.3% | HT29 colon 101% | SNB-75 CNS 82% | SNB-19 CNS 99.4% | U251 CNS 98.1% | PC-3 prostate 97.1% | SK-MEL-5 melanoma 105% | UACC-62 melanoma 96.2% | LOX IMVI melanoma 94.6% | SK-MEL-28 melanoma 101% | SK-MEL-2 melanoma 99.9% | EKVX NSCLC 106% | UO-31 renal 89% | TK-10 renal 92.6% | ACHN renal 103% | CAKI-1 renal 119% | A498 renal 109% | CCRF-CEM leukemia 96.7%

OCCN1CCN(CCO)CC1
inactive: HCT-15 colon 102% and 101% and 107% | HT29 colon 108% and 101% and 110% | SNB-75 CNS 111% and 83.4% and 96.1% | SNB-19 CNS 99.2% and 113% | U251 CNS 95.7% and 98% and 105% | PC-3 prostate 91.7% and 99.9% and 96.2% | SK-MEL-5 melanoma 102% and 92% and 115% | UACC-62 melanoma 99.5% and 92.6% and 109% | LOX IMVI melanoma 92.9% and 93.2% and 111% | SK-MEL-28 melanoma 33.7% and 104% and 106% | SK-MEL-2 melanoma 104% and 97.3% and 115% | EKVX NSCLC 107% and 85.1% and 114% | UO-31 renal 81.9% and 89.7% and 86.7% | TK-10 renal 93.6% and 107% and 108% | CAKI-1 renal 104% and 81.4% and 120% | A498 renal 110% and 95.5% and 101% | CCRF-CEM leukemia 99.5% and 88.4% and 98% | MOLT-4 leukemia 92.9% and 96.2% and 97.8%

O=C(Cc1cccc2ccccc12)N/N=C/c1ccc2c(c1)CCC2
inactive: HCT-15 colon 56.6% | HT29 colon 62.4% | SNB-75 CNS 80.2% | SNB-19 CNS 92.1% | U251 CNS 69.9% | PC-3 prostate 74.2% | SK-MEL-5 melanoma 80.6% | UACC-62 melanoma 54.3% | LOX IMVI melanoma 69.6% | SK-MEL-2 melanoma 84.6% | EKVX NSCLC 78.8% | SN12C renal 84% | UO-31 renal 63.3% | TK-10 renal 89.4% | ACHN renal 83.4% | CAKI-1 renal 66.1% | A498 renal 72.7% | CCRF-CEM leukemia 65.2% | MOLT-4 leukemia 47.9%

c1ccc2cc(C[n+]3ccn(Cc4ccc5ccccc5n4)c3)ccc2c1
0.992% (active) and 34% (inactive): MOLT-4 leukemia
-30.6% (active) and 20.1% (inactive): LOX IMVI melanoma
4.09% (active) and 14.7% (inactive): PC-3 prostate
-27% (active) and 80.5% (inactive): TK-10 renal
-1.09% (active) and 10.6% (inactive): UACC-62 melanoma
8.97% (active) and 41.2% (inactive): SK-MEL-28 melanoma
-30.7% (active) and 10.7% (inactive): HT29 colon
inactive: HCT-15 colon 96.3% and 101% | SNB-75 CNS 18.9% and 33.2% | SNB-19 CNS 13.3% and 19.7% | U251 CNS 12.4% and 23% | EKVX NSCLC 15.9% and 69% | UO-31 renal 98% and 86.4% | CAKI-1 renal 96.2% | CCRF-CEM leukemia 10.8% and 40.5%
active: SK-MEL-5 melanoma -87.6% and -67.9% | SK-MEL-2 melanoma -35.6% and -4.1%

CC(C(=O)O)n1cc(C#N)c(=O)[nH]c1=O (stereo not drawn)
inactive: HCT-15 colon 104% and 102% | HT29 colon 110% and 104% | SNB-75 CNS 83.7% and 76.9% | SNB-19 CNS 107% and 101% | U251 CNS 111% and 107% | PC-3 prostate 95.3% | SK-MEL-5 melanoma 105% and 102% | UACC-62 melanoma 103% and 99.7% | LOX IMVI melanoma 110% and 98.6% | SK-MEL-28 melanoma 110% | SK-MEL-2 melanoma 120% and 102% | EKVX NSCLC 95.6% and 110% | UO-31 renal 81.3% and 82.4% | TK-10 renal 112% and 110% | ACHN renal 100% and 96.5% | A498 renal 107% | CCRF-CEM leukemia 91.6% and 103% | MOLT-4 leukemia 90% and 107%

Nc1ncnc2c1ncn2C1CC(O)C(CO)O1 (stereo not drawn)
inactive: HCT-15 colon 107% and 111% | HT29 colon 109% and 115% | SNB-75 CNS 89.7% and 92.9% | SNB-19 CNS 107% and 103% | U251 CNS 102% and 100% | PC-3 prostate 110% and 102% | SK-MEL-5 melanoma 115% and 108% | UACC-62 melanoma 104% and 105% | LOX IMVI melanoma 103% and 105% | SK-MEL-2 melanoma 37.6% and 100% | EKVX NSCLC 100% and 118% | SN12C renal 105% and 104% | UO-31 renal 89% and 88.8% | TK-10 renal 113% and 109% | ACHN renal 110% and 120% | CAKI-1 renal 103% and 100% | A498 renal 105% and 98.5% | CCRF-CEM leukemia 114% and 99.2%
